Common to all, as to experiment: DAPPL (digital affinity profiling via proximity ligation, sequencing); 10 mM Tris-HCl pH 7.5, 50 mM NaCl, 1 mM DTT, 4% glycerol, room temperature, 30 min; GST-TFs on glutathione beads, 16-mer random dsDNA library, 0.1% formaldehyde crosslink after washing; high values mean tight binding
For one test, the target named is T1, FEV (Homo sapiens, UniProt Q99581 1-238).
T1 sequence: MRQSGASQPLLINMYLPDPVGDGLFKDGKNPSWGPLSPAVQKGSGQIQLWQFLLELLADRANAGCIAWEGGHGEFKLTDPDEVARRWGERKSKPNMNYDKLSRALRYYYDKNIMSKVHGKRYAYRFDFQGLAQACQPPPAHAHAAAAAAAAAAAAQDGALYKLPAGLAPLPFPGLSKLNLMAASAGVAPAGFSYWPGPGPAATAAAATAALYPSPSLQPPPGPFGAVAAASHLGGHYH
To be noted: protein: recombinant; tags: N-terminal GST; dsDNA, one strand shown. The method, boiled down: (§1)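 Beads coated with glutathione captured GST-fused human transcription factors that had been expressed in yeast, and the factors were then given DNA barcodes and pooled with a tag-only sample. The pools were incubated with 200 nmole of a random double-stranded 16-mer DNA library in Tris/NaCl/DTT/glycerol buffer for 30 min at room temperature, washed, crosslinked with 0.1% formaldehyde and proximity-ligated with BsaI/T4 ligase at 37 °C for 1 h. PCR amplification and Illumina NextSeq500 sequencing came last. Binding signal is each hexamer's read frequency for a factor divided by its frequency for the tag-only sample.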

The target in another test is ETV5 (Homo sapiens, UniProt P41161 1-510). The settings on record: protein: recombinant; tags: N-terminal GST; dsDNA, one strand shown. The gist of the method: as §1
For another test, the target named is HSF1 (Homo sapiens, UniProt Q00613 1-529). The settings on record: protein: recombinant; tags: N-terminal GST; chain copies: 3; dsDNA, one strand shown. The method, boiled down: as §1
Another test deals with T2, SPIC (Homo sapiens, UniProt Q8N5J4 1-248).
T2 sequence: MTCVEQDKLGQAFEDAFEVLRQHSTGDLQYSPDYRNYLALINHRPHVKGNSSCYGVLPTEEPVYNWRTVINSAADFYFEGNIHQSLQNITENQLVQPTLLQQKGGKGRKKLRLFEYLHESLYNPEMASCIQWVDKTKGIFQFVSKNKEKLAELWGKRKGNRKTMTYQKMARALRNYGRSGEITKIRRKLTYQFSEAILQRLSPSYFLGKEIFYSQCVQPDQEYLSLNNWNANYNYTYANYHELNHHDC
To be noted: protein: recombinant; tags: N-terminal GST; dsDNA, one strand shown. The gist of the method: as §1

A further test has as its target ELF4 (Homo sapiens, UniProt Q99607 1-663). The settings on record: protein: recombinant; tags: N-terminal GST; dsDNA, one strand shown. The gist of the method:
as §1

The target of the next test is T3, ELK4 (Homo sapiens, UniProt P28324-2 1-405).
T3 sequence: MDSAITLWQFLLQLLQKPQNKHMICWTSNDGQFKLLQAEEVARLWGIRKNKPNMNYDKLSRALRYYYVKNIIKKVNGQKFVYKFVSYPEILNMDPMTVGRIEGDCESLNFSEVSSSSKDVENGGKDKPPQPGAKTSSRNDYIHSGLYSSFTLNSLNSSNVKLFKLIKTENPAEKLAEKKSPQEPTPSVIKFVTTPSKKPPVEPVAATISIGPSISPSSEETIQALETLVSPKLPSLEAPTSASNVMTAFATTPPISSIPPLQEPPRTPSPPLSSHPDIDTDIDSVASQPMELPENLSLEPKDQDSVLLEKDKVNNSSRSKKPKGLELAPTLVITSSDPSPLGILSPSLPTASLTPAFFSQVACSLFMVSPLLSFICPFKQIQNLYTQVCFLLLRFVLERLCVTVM
To be noted: protein: recombinant; tags: N-terminal GST; dsDNA, one strand shown. The gist of the method: as §1

The next test concerns the target T4, ETV2 (Homo sapiens, UniProt O00321 1-342).
T4 sequence: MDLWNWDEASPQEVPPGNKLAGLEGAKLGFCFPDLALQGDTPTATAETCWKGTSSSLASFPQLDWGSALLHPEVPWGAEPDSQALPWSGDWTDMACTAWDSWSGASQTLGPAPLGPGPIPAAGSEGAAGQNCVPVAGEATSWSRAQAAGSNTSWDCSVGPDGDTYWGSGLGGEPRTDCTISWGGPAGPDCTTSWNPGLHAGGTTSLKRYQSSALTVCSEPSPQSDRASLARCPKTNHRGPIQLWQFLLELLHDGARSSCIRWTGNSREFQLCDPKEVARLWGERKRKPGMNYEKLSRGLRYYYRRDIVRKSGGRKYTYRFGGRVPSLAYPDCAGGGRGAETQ
The settings on record: protein: recombinant; tags: N-terminal GST; dsDNA, one strand shown. The gist of the method: as §1

A further test has as its target T5, ELF3 (Homo sapiens, UniProt P78545 1-371).
T5 sequence: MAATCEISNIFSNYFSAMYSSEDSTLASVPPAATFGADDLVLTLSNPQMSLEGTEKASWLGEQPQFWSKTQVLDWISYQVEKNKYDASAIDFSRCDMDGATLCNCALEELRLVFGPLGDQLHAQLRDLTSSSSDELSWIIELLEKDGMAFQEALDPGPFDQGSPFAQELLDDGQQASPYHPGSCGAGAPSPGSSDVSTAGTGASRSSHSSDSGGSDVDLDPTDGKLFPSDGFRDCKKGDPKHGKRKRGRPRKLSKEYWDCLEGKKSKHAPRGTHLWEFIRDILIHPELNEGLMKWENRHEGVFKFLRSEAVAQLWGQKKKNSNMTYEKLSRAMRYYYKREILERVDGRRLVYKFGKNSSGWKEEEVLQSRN
To be noted: protein: recombinant; tags: N-terminal GST; dsDNA, one strand shown. The method, boiled down: as §1

The next test concerns the target CRX (Homo sapiens, UniProt O43186 1-299). To be noted: protein: recombinant; tags: N-terminal GST; dsDNA, one strand shown. The method, boiled down:
as §1

Another test addresses ETV1 (Homo sapiens, UniProt P50549 1-477). To be noted: protein: recombinant; tags: N-terminal GST; dsDNA, one strand shown. The method, boiled down: as §1
A further test concerns the target T6, ERF (Homo sapiens, UniProt P50548 1-548).
T6 sequence: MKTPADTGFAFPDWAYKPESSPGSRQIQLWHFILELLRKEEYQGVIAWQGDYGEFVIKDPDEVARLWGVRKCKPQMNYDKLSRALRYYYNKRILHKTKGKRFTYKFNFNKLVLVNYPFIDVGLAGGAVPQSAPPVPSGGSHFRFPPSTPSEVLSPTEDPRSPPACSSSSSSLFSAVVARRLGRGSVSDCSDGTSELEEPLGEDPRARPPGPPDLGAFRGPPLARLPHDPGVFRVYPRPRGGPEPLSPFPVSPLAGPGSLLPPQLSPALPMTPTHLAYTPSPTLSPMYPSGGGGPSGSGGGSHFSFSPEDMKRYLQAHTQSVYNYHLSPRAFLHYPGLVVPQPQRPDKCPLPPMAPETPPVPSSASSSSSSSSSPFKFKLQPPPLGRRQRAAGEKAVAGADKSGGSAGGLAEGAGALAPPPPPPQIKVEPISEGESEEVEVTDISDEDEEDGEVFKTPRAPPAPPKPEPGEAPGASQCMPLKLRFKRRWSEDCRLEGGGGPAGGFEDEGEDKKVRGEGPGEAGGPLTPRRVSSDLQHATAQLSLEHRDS
The settings on record: protein: recombinant; tags: N-terminal GST; dsDNA, one strand shown. The gist of the method: as §1

A further test has as its target T7, ETV3L (Homo sapiens, UniProt Q6ZN32 1-361).
T7 sequence: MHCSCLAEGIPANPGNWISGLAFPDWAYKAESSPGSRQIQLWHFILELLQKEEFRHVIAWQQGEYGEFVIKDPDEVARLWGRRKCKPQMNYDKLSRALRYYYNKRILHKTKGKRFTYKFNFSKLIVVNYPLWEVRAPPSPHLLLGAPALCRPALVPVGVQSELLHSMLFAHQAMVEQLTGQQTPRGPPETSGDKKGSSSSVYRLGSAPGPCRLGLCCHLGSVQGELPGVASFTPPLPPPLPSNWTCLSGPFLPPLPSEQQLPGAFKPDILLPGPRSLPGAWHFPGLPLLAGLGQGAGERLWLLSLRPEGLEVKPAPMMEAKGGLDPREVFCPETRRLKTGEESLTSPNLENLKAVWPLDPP
To be noted: protein: recombinant; tags: N-terminal GST; dsDNA, one strand shown. The gist of the method:
as §1

For the next test, the target named is T8, ETS2 (Homo sapiens, UniProt P15036 1-469).
T8 sequence: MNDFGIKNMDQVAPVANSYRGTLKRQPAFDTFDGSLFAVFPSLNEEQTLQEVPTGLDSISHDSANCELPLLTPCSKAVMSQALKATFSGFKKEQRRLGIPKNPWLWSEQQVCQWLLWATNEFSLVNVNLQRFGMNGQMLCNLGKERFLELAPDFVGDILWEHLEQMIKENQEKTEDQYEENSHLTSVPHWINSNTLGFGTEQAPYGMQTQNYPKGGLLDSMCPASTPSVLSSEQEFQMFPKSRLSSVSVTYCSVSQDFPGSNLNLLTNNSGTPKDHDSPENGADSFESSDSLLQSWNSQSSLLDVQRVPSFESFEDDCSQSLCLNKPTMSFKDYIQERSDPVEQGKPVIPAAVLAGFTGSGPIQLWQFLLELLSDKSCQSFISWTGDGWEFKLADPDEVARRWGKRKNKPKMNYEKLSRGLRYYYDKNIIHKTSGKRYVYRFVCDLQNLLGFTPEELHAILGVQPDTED
The settings on record: protein: recombinant; tags: N-terminal GST; dsDNA, one strand shown. The method, boiled down:
as §1

A further test deals with T9, SPDEF (Homo sapiens, UniProt O95238 1-335).
T9 sequence: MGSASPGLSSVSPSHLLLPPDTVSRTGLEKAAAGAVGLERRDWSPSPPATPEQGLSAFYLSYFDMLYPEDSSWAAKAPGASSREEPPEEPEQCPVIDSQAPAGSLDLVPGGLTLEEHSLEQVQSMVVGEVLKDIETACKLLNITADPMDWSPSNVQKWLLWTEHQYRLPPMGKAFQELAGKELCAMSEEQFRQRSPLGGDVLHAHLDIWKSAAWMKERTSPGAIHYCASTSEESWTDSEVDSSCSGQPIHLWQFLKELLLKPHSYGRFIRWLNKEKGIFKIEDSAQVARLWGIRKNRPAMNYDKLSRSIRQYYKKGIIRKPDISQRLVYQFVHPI
The settings on record: protein: recombinant; tags: N-terminal GST; dsDNA, one strand shown. The gist of the method:
as §1

Another test has as its target T10, ETV7 (Homo sapiens, UniProt Q9Y603 1-341).
T10 sequence: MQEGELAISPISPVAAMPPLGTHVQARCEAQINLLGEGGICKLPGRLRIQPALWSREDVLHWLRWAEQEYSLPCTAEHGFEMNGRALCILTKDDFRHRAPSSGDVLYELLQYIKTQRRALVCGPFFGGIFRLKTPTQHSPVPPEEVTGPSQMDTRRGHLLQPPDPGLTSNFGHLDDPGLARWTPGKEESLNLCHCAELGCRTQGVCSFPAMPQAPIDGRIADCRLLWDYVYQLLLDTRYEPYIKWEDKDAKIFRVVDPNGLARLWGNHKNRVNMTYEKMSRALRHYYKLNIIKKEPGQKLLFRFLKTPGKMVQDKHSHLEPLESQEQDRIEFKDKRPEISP
To be noted: protein: recombinant; tags: N-terminal GST; dsDNA, one strand shown. The gist of the method:
as §1

In another test the target is T11, ELF5 (Homo sapiens, UniProt Q9UKW6-2 1-255).
T11 sequence: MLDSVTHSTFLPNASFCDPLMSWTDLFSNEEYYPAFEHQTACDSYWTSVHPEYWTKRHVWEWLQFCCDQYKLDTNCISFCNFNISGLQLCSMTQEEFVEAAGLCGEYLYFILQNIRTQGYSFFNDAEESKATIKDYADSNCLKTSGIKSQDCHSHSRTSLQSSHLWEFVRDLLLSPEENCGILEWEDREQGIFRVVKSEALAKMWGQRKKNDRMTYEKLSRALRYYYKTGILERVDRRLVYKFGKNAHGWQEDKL
The settings on record: protein: recombinant; tags: N-terminal GST; dsDNA, one strand shown. The gist of the method:
as §1

For the next test, the target named is T12, ETV3 (Homo sapiens, UniProt P41162-2 1-143).
T12 sequence: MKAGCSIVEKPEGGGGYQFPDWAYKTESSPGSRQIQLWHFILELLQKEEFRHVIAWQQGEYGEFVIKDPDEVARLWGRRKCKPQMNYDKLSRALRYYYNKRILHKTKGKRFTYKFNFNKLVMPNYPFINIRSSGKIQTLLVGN
The settings on record: protein: recombinant; tags: N-terminal GST; dsDNA, one strand shown. The method, boiled down:
as §1

In another test the target is ETV6 (Homo sapiens, UniProt P41212 1-452). The settings on record: protein: recombinant; tags: N-terminal GST; dsDNA, one strand shown. The method, boiled down:
as §1

Sequence of ELF4 (Q99607 whole entry): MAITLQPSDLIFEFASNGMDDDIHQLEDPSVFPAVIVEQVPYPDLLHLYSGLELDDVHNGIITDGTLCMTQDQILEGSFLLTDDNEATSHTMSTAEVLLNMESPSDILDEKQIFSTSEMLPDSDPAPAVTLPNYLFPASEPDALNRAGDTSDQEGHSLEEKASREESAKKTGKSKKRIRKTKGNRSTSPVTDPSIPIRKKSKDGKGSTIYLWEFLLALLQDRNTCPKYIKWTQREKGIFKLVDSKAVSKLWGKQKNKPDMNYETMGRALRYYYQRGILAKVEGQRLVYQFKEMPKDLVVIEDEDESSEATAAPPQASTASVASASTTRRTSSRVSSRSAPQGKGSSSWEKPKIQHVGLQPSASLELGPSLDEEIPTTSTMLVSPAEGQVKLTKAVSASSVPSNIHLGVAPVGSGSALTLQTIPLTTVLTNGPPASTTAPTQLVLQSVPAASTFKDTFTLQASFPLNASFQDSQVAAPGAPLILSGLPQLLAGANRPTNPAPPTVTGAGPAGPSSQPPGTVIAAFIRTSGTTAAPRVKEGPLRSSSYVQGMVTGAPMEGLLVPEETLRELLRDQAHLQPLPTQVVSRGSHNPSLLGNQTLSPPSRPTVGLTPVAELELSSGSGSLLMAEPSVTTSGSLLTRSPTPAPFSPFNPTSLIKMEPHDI
Sequence of ETV5 (P41161 whole entry): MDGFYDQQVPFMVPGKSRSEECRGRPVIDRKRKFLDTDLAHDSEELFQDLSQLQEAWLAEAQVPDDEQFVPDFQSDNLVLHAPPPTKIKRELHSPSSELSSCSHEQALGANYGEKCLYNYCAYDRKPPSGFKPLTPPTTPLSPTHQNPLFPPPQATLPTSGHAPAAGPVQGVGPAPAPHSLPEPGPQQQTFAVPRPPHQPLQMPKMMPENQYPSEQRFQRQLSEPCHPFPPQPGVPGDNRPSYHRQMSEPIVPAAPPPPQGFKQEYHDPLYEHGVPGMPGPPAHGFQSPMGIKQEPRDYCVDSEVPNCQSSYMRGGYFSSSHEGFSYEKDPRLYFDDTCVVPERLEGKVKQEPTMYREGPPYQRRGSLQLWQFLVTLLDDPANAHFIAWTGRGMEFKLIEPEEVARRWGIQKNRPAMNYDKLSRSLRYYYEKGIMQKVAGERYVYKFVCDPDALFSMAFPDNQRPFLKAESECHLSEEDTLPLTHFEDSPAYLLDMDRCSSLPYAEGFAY
Sequence of HSF1 (Q00613 whole entry): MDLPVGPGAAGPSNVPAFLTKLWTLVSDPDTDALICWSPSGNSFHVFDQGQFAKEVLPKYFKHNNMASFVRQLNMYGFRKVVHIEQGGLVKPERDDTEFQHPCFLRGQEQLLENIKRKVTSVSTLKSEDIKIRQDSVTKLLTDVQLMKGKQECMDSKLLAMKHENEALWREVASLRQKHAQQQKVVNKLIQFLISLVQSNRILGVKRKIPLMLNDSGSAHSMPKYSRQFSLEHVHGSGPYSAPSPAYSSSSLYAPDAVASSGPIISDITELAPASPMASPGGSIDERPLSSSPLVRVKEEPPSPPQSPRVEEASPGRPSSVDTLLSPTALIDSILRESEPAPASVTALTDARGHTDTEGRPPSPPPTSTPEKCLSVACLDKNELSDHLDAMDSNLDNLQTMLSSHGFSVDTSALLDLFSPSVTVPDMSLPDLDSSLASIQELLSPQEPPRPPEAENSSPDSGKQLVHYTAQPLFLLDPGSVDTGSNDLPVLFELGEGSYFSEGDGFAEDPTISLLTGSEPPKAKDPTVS
Sequence of ETV6 (P41212 whole entry): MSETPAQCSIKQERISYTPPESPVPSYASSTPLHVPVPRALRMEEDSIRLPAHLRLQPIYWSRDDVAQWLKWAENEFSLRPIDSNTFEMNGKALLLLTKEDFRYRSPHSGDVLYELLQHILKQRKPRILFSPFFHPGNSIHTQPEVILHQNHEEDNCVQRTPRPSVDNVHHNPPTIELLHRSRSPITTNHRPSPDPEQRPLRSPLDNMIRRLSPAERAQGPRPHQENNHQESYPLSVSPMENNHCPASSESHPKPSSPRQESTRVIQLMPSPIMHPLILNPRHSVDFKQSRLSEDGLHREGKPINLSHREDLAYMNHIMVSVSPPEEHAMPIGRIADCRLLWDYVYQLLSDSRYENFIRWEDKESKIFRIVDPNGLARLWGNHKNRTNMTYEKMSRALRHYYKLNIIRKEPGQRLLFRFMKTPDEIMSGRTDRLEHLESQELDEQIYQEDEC
Sequence of ETV1 (P50549 whole entry): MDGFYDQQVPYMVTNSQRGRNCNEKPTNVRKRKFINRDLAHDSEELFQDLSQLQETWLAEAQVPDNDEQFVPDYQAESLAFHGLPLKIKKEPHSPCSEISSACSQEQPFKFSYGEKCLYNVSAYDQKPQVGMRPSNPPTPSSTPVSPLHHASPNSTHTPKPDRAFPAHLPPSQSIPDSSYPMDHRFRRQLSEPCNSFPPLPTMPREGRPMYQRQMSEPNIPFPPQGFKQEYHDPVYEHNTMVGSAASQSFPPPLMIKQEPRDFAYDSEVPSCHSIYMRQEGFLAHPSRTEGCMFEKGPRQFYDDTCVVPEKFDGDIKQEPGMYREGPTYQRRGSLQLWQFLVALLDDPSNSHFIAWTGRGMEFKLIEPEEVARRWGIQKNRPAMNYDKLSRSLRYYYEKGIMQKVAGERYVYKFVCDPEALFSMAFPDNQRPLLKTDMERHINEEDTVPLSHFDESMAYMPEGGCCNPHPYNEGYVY
Sequence of CRX (O43186 whole entry): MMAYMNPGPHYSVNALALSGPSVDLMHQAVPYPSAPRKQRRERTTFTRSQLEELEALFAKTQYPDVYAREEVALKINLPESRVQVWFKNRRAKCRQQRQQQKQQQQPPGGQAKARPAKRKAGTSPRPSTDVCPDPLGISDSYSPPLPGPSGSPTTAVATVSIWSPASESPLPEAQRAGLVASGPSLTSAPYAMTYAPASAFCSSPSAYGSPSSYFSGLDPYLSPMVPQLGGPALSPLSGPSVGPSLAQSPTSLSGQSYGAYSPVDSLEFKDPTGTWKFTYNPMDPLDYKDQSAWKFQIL

Take CTTTTG: the binding signal is 1.3 fold enrichment (6-mer frequency, TF over GST control) in the test with FEV; 1.38 fold enrichment (6-mer frequency, TF over GST control) with ETV5; 1.36 fold enrichment (6-mer frequency, TF over GST control) with HSF1; 1.36 fold enrichment (6-mer frequency, TF over GST control) in the test with SPIC; 1.42 fold enrichment (6-mer frequency, TF over GST control) in the test with ELF4; 1.35 fold enrichment (6-mer frequency, TF over GST control) with ELK4. The binding signal in the test with ETV2 is 1.25 fold enrichment (6-mer frequency, TF over GST control); with ELF3 it was 1.39 fold enrichment (6-mer frequency, TF over GST control); with CRX it was 1.43 fold enrichment (6-mer frequency, TF over GST control); with ETV1, 1.3 fold enrichment (6-mer frequency, TF over GST control); with ERF it was 1.62 fold enrichment (6-mer frequency, TF over GST control); in the test with ETV3L, 1.31 fold enrichment (6-mer frequency, TF over GST control). Also, the binding signal with ETS2 is 1.45 fold enrichment (6-mer frequency, TF over GST control); with SPDEF it was 1.46 fold enrichment (6-mer frequency, TF over GST control); in the test with ETV7 it was 1.44 fold enrichment (6-mer frequency, TF over GST control); in the test with ELF5, 1.28 fold enrichment (6-mer frequency, TF over GST control); with ETV3 it was 1.24 fold enrichment (6-mer frequency, TF over GST control); with ETV6, 1.46 fold enrichment (6-mer frequency, TF over GST control).

These data come from PMC7862700, “An all-to-all approach to the identification of sequence-specific readers for epigenetic DNA modifications on cytosine”.
